Results taken from PubChem BioAssay AID504332 (National Center for Advancing Translational Sciences (NCATS), 2011).
The campaign covered roughly 350,000 compounds. About 31,000 (8.9%) were called active. About 15% were inconclusive and are not listed. Only a selection was taken, and actives are over-represented in it overall. Values without a mark were called inactive. The call rests on the fitted dose curve; in most records, active means well fitted inhibition curve with a large enough effect; inconclusive means small, poorly fitted or top-dose-only effect; inactive means no such curve, though single readings can be large or run the other way.

target: Histone-lysine N-methyltransferase EHMT2 (Homo sapiens) (UniProt Q96KQ7); test: qHTS Assay for Inhibitors of Histone Lysine Methyltransferase G9a; conditions: G9a H3K9 monomethylation, AlphaScreen, 2 h; series mostly up to 59 µM; activity, negative = inhibition: at the top concentration; further: nearly all actives have a fitted effect of over 75% in size
Sequence (Q96KQ7 913-1193 limits assumed): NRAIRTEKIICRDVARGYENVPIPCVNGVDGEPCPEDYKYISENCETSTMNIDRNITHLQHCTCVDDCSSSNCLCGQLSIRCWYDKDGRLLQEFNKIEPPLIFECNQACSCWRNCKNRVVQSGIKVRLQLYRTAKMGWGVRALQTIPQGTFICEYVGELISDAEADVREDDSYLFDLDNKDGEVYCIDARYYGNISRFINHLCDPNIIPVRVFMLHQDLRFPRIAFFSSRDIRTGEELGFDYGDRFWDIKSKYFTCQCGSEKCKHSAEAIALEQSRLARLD
Summary of the method: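 AlphaScreen read-out: biotin-H3K9 peptide (500 nM) methylation by 20 nM enzyme with 20 uM SAM, 2 h at room temperature after 15 min compound preincubation; anti-monomethyl H3K9 antibody plus donor/acceptor beads, 10 min dark.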
On the % scale 0 is the no-effect control and ±100 the full control effect; potency means the concentration at half of the fitted maximal effect.

| SMILES | activity, negative = inhibition | Potency |
| --- | --- | --- |
| CC(=O)c1ccc2c(c1)c1ccccc1n2CC(C)C | 85.8% [at 102 µM] |  |
| CCCC(=O)Nc1ncnc2c1ncn2[C@@H]1O[C@@H]2OP(=O)(O)OC[C@H]2[C@H]1OC(=O)CCC | 4.63% |  |
| CC(C)OC(=O)CN1CCN(c2ccc(Cl)cc2)CC1 | 1.33% [at 102 µM] |  |
| O=C(O)c1ccc(Cn2c(=S)[nH]c3cc(Cl)ccc3c2=O)cc1 |  | 39.8 µM (active) |
| COc1ccc(-n2nnc(-c3nsc(NC(=O)c4ccc(C)c(C)c4)n3)c2C)cc1Cl | -27.3% |  |
| CCN(CC(=O)Nc1ccccc1C(=O)NC1CC1)Cc1cccs1 | -3.89% [at 102 µM] |  |
| CCCCN(CC)CCCNC(=O)c1nn(C)c2c1CS(=O)(=O)c1ccccc1-2 | -9.82% |  |
| C=C(C)CNC(=S)N/N=C/c1ccccc1OCC(=O)O |  | 11.2 µM (active) |
| Cc1ccc2sc(NNC(=O)c3ccc4c(c3)OCCO4)nc2c1C |  | 10 µM (active) |
| COc1ccccc1CNC(=O)CCCn1c(=O)c2ccccc2n(CC(=O)Nc2ccc(C)cc2Cl)c1=O | 3.86% |  |
| CC(C)c1ccc(OCC(=O)N(Cc2ccc(N(C)C)cc2)C2CCS(=O)(=O)C2)cc1 (stereo not drawn) |  | 12.6 µM (active) |
| CNC(=O)CN1C(=O)c2cccnc2Sc2ccccc21 | 18.1% |  |
| CCC1(c2ccccc2)NC(=O)N(CC(=O)Nc2ccccc2C(=O)NC2CCCC2)C1=O (stereo not drawn) | 20.5% [at 0.501 µM] |  |
| Cc1oc2ncn(CC(C)C)c(=O)c2c1C(=O)N1CCN(c2ccccc2F)CC1 | 2.53% |  |
| O=C(NCC1CCCO1)c1cc2c([nH]c3ccccc32)c(-c2ccc(F)cc2)n1 (stereo not drawn) | 6.78% [at 12.7 µM] |  |
| CC1CCN(C2=NC(=O)/C(=C/c3ccc(O)cc3)S2)CC1 | 0.648% [at 102 µM] |  |
| O=C(C1CCC(Cn2c(=O)c3sccc3n(Cc3ccccc3F)c2=O)CC1)N1CCCCC1 (stereo not drawn) | -12.4% |  |
| COc1ccccc1C(=O)NCCC(=O)NC(C)CCc1ccccc1 (stereo not drawn) | 3.84% [at 0.501 µM] |  |
| Cc1ccc(S(=O)(=O)c2nnn3c2nc(N2CCN(c4ccccc4F)CC2)c2cc(Cl)ccc23)cc1C | 7.4% |  |
| CCSc1nsc(NC(=O)Nc2ccccc2OC)n1 | 27.7% [at 102 µM] |  |
| Cc1cc(C)nc(Nc2ncn[nH]2)n1 | 11.3% [at 102 µM] |  |
| O=S(=O)(NCCc1ccccc1)c1ccccc1 | -4.81% |  |
| CN(CC(=O)NCCc1ccc(F)cc1)CC(=O)Nc1ccc(F)c(F)c1F | -24.2% [at 102 µM] |  |
| CCOC(=O)N1CCN(S(=O)(=O)c2cc(Br)cc3c2N(C(=O)C2CC2)CC3)CC1 | 26% |  |
| COc1ccccc1NC(=O)CSc1oc(-c2ccco2)nc1S(=O)(=O)c1ccc(Br)cc1 | -46% |  |

| SMILES | activity, negative = inhibition | Potency |
| --- | --- | --- |
| COc1cccc(OCC(O)CN2CCN(CCO)CC2)c1 (stereo not drawn) | 19.4% |  |
| Cc1cccc(NC(=O)CSc2nc(-c3ccco3)cc(C(F)(F)F)n2)c1C | 8.51% |  |
| CCc1ccccc1NC(=O)N1CCN(C(=O)c2nsc3ccccc23)CC1 | 12.5% |  |
| Cc1ccc(Cl)cc1N1CCN(C(=O)c2cn(C)c3ccc(S(=O)(=O)N(C)C4CCCCC4)cc3c2=O)CC1 | 14% |  |
| CC1(C)O[C@@H]2[C@H](O1)[C@@H](COS(=O)(=O)O)O[C@H]2n1cnc2c(=O)[nH]cnc21 | 9.85% [at 2.33 µM] |  |
| O=C(OCc1cc(=O)n2ccsc2n1)C1(c2ccc(Cl)cc2)CC1 | 2.61% [at 12.7 µM] |  |
| COc1cccc(NC(=O)c2ccccc2N(Cc2ccccc2)S(C)(=O)=O)c1 | 19.2% [at 0.501 µM] |  |
| Cc1ccc(-c2nnc3c4ccccc4c(C)nn23)cc1NC(=O)c1cccc(Br)c1 | 6.92% |  |
| CC(NCC(=O)Nc1ccccc1C(=O)NC1CC1)c1ccccc1Cl (stereo not drawn) | 3.45% [at 12.7 µM] |  |
| Cc1ccccc1NC(=S)NNC(=O)c1cccc(Br)c1 | -38% [at 102 µM] |  |
| CCOC(=O)c1[nH]c(C)c(CCC(=O)NCc2ccccc2C)c1C | 13.7% |  |
| CCOc1cccc(CC(=O)N2CCc3c([nH]c4ccccc34)C2c2ccc(F)cc2)c1OCC (stereo not drawn) | -36.5% |  |
| CCc1nc(Nc2ccc(NC(C)=O)cc2)c2oc3ccccc3c2n1 |  | 50.1 µM (active) |
| Cc1ccc(CNC(=O)CCc2c(C)nc3nc(CNC(=O)OC(C)(C)C)nn3c2C)cc1 | -2.86% |  |
| CCOc1ccc(-c2nnc3ccc(SC)nn23)cc1 | 12.5% [at 102 µM] |  |
| Cc1ccc(S(=O)(=O)NCCC(=O)NC2CCN(Cc3ccccc3)CC2)cc1 | 14.9% |  |
| CC1(c2ccccc2)NC(=O)N(CC(=O)Nc2cc(Cl)ccc2N2CCOCC2)C1=O (stereo not drawn) | 22.3% [at 0.501 µM] |  |
| CCOc1ccccc1CNC(=O)c1ccc2c(c1)nc1n2CCC(C)C1 (stereo not drawn) | -6.28% |  |
| CC1(c2nnc(Cc3ccccc3)o2)CC(c2ccccc2F)=NO1 (stereo not drawn) | -2.28% [at 2.33 µM] |  |
| Cc1cnc(C)c(N2CCN(C(=O)C3CCC(=O)N(CCc4cccc(F)c4)C3)CC2)n1 (stereo not drawn) | 30.6% [at 102 µM] |  |
| COc1ccc(NC(=O)C(=O)NCC(c2ccco2)N2CCc3ccccc3C2)cc1 (stereo not drawn) | 24.1% [at 2.33 µM] |  |
| CCc1ccc(-c2nn(-c3ccccc3C)cc2C(=O)N2CCN(C3CCS(=O)(=O)C3)CC2)cc1 (stereo not drawn) | 5.96% [at 12.7 µM] |  |
| Cc1cc(NC(=O)Cn2nc(C(F)(F)F)c3c2CCCC3)no1 | 2.94% |  |
| CCc1ccc(N(C(=O)c2csnn2)C(C(=O)NC2CCCCC2)c2cccnc2)cc1 (stereo not drawn) | -4.95% [at 102 µM] |  |
| O=C(/C=C/c1ccc(Cl)c([N+](=O)[O-])c1)c1cccnc1 |  | 39.8 µM (active) |

| SMILES | activity, negative = inhibition | Potency |
| --- | --- | --- |
| Cc1ccc(N2C(=O)C3C4C=CC(CC4)C3C2=O)cc1Br (stereo not drawn) | -6.84% [at 0.501 µM] |  |
| COCCSc1nnc(NC(=O)CCS(=O)(=O)Cc2ccccc2)s1 | 15.9% [at 102 µM] |  |
| Cc1ccc(CNC(=O)COc2ccc3c(c2)CCC3)cc1 | 26.7% |  |
| COC(=O)c1sc(=S)n(-c2ccccc2)c1N |  | 3.16 µM (active) |
| CCCCn1c(SCC(=O)N2CCCC2=O)nc2cc(S(N)(=O)=O)ccc21 | 76.1% [at 2.33 µM] |  |
| CCOc1ccc(C(=O)Nc2cc(Cl)ccc2-n2cncn2)cc1OC |  | 15.8 µM (active) |
| O=C(CS(=O)(=O)c1cccc2nsnc12)N1CCN(c2cccc(Cl)c2)CC1 | 4.58% |  |
| O=C(NCc1ccc2c(c1)OCO2)c1ccc(Cl)s1 | -27% [at 102 µM] |  |
| Cc1c(CNC(C)c2ccccc2)c(C(=O)O)c(C)n1Cc1c(F)cccc1Cl (stereo not drawn) | -5.36% |  |
| COc1ccccc1CNC(=O)c1ccc(CS(=O)c2ccccc2Cl)o1 (stereo not drawn) | 2.15% |  |
| COC(=O)c1ccc(NC(=O)c2cnn(-c3ccc(Cl)cc3)c2C2CCN(C(=O)OC(C)(C)C)CC2)cc1 | -29.6% |  |
| Cc1ccsc1C(=O)NCCc1ccco1 | -0.499% [at 12.7 µM] |  |
| O=C(CSc1nc2[nH]c(=O)[nH]c(=O)c2s1)Nc1cccc(F)c1 | 24.5% [at 12.7 µM] |  |
| COc1ccccc1OCCNC(=O)C(CCSC)NC(=O)COc1ccccc1 (stereo not drawn) | 9.08% [at 12.7 µM] |  |
| O=C(CSc1nc2nccnc2c(=O)n1Cc1cccs1)Nc1ccccc1F | 2.38% [at 102 µM] |  |
| Cc1ccc(-c2nn(CCC(=O)Nc3ccc(Cl)c(Cl)c3)c(=O)c3ccccc23)cc1 | 5.97% |  |
| COc1ccc(N2CCN(S(=O)(=O)c3cc4c5c(c3)C(C)C(=O)N5CCC4)CC2)cc1 (stereo not drawn) |  | 44.7 µM (active) |
| Cn1c(Cc2csc(N)n2)nnc1SC/C=C/c1ccccc1 | 12.8% [at 12.7 µM] |  |
| CC(C)Cn1c(C2CC(=O)N(c3ccccc3Cl)C2)nc2ccccc21 (stereo not drawn) | -0.0323% |  |
| COc1ccccc1NC(=O)/C=C/C(=O)O | -38.1% [at 102 µM] |  |
| C=CCn1c(CSc2nc3ccccc3s2)nnc1SCC(=O)NCc1ccco1 |  | 44.7 µM (active) |
| CCN(/N=C/c1ccc(N(C)C)cc1)c1nc2ccccc2[nH]1 |  | 2.82 µM (active) |
| Cc1ccc(C)c2sc(NC(=O)c3ccc(S(=O)(=O)N4CCCC4)cc3)nc12 | 4.68% |  |
| O=C(Nc1cc(-c2ccccc2)nn1-c1ccccc1F)c1ccc([N+](=O)[O-])cc1 | -22.8% [at 12.7 µM] |  |
| COc1ccc(CC(=O)Nc2nnc3n2CCS3)cc1OC |  | 12.6 µM (active) |

| SMILES | activity, negative = inhibition | Potency |
| --- | --- | --- |
| Cc1cc(S(=O)(=O)NC2CCCC2)ccc1-n1cnnn1 | 17.9% |  |
| CCOCCCNC(=O)c1c(NC(=O)c2nc(SC)ncc2Cl)sc2c1CCCC2 | -0.0709% |  |
| Cc1ccc(NC(=O)CSc2nc(=O)n(CCN(C)C)c3c2CCCC3)c(C)c1 | 6.7% [at 0.501 µM] |  |
| COc1cc(C(=O)OCC(=O)N(CC(C)C)C2CCS(=O)(=O)C2)ccc1OCC(C)C (stereo not drawn) | -31.5% [at 102 µM] |  |
| CN(C(=O)CSc1nncc2ccccc12)C1CCCCC1 |  | 50.1 µM (active) |
| Cc1ccc(C(=O)CSc2nc(-c3ccccc3)nc3c2CCCC3)c(C)c1 | 19.5% |  |
| Fc1ccc(-c2nc(Nc3cccc(Cl)c3)nc3c2COc2ccccc2-3)cc1 | -3.69% |  |
| CCOc1ccc(NC(=O)c2c(NC(=O)Cc3ccccc3)sc3c2CCCCC3)cc1 |  | 1.12 µM (active) |
| O=C(CN1C(=O)NC2(CCOc3ccccc32)C1=O)NCc1ccc(F)cc1 (stereo not drawn) | 28.5% [at 12.7 µM] |  |
| CC(=O)N1c2ccc(S(=O)(=O)N3CCCC(C(=O)Nc4cccc(F)c4)C3)cc2CC1C (stereo not drawn) | -7.59% [at 12.7 µM] |  |
| COc1ccc(CCNC(=O)CN(C)S(=O)(=O)c2ccc3nc(C)sc3c2)cc1OC | -2.8% [at 102 µM] |  |
| O=C(N[C@@H](Cc1ccccc1)C(=O)OCc1ccccc1)c1nc[nH]c1C(=O)N[C@@H](Cc1ccccc1)C(=O)OCc1ccccc1 | 2.69% [at 102 µM] |  |
| O=C(c1ccc(C(F)(F)F)cc1)C1CCCN(C(=O)c2csnn2)C1 (stereo not drawn) | 5.79% [at 102 µM] |  |
| CCc1cc(=O)oc2c(C)c(OCC(=O)NCCN3CCOCC3)ccc12 | -1.68% [at 102 µM] |  |
| CCC(=O)Nc1nc(C)c(C(=O)Nc2cccc(Cl)c2)s1 | 21.5% |  |
| COc1ccc(CNC(=O)c2ccc3oc(C(C)C)nc3c2)cc1 | 12% [at 0.501 µM] |  |
| CCCn1c(=N)c(C(=O)NCc2ccccc2)cc2c(=O)n3cccc(C)c3nc21 | 0.45% |  |
| O=c1o[nH]c(-c2ccccc2)c1N=Nc1c(F)cccc1Cl |  | 28.2 µM (active) |
| COc1ccc(CCNC(=O)c2nn(C)c3c2CSc2ccccc2-3)cc1OC | -43% |  |
| Cn1c(C(=O)NCCCN2CCN(c3cccc(Cl)c3)CC2)cc2c(=O)n(C)c3ccccc3c21 |  | 7.94 µM (active) |
| Cc1ccccc1CN1C[C@@H]2C[C@@H](c3cn(C)nc3-c3ccccc3)N3CCC[C@@]23C1=O |  | 10 µM (active) |
| Cc1cccc(NC(=O)c2cccc(S(=O)(=O)N3CCCC3)c2)n1 | -27.4% [at 102 µM] |  |
| CC(=O)c1ccc(OCCCC(=O)Nc2ccc(C)c(S(=O)(=O)N3CCOCC3)c2)cc1 |  | 50.1 µM (active) |
